Screens: PubChem BioAssay, National Center for Advancing Translational Sciences (NCATS)
An excerpt weighted towards active compounds, which were near 8.1% of everything screened.
RORg inh – inhibitors of mouse ROR gamma transcriptional activity | Drosophila S2 Gal4-RORgamma UAS-luciferase reporter, 20 h | P51450 | Potency, µM (highest dose often 53.6 µM), for the others: top-dose activity change, negative = inhibition, actives largely listed as inhibitors | 310,000 compounds, 5.4% hits; further: on the % scale 0 is the no-effect control and ±100 the full control effect; nearly all actives have a fitted effect of over 60% in size
Target sequence (P51450 whole entry, looked up, the tested form may be a part): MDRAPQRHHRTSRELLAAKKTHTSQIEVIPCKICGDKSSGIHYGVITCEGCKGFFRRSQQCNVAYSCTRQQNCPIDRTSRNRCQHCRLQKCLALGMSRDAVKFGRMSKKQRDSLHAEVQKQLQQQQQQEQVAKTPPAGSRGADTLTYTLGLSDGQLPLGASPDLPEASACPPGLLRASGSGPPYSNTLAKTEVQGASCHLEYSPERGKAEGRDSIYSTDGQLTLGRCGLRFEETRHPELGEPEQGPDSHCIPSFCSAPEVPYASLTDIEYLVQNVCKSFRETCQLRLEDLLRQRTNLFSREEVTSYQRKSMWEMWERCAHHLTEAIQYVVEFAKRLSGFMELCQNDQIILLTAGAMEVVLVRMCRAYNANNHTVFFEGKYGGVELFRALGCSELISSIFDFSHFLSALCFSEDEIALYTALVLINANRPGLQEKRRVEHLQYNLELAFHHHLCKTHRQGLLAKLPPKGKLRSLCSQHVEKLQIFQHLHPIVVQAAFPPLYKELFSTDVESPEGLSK
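Stable Schneider cell line, Gal4 DNA-binding domain fused to ROR gamma, UAS-luciferase. Cmpd 1 hr RT → CuSO4 700 uM final → 20 hr RT → luciferase reagent 10 min → luminescence.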
Epigenetic derep – derepresses silenced GFP reporter in murine cells; Potency, µM (titrated, usually from 53.9 µM), for inactives: top-dose GFP activation, usual class: activators; 280,000 compounds, 0.2% hits; AID 1865; murine LDR cells, GFP reporter derepression, 30 h; further: % of control where 0% means no effect; nearly all actives have a fitted effect of over 60% in size
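Derepression of a silenced CMV-GFP reporter in murine LDR cells is scored by enumerating GFP-positive cells with a laser-scanning microplate cytometer after 30 hours of treatment at 37 C.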
ClpP mod – qHTS Assay for Activators of ClpP. ATP-dependent Clp protease proteolytic subunit (Bacillus subtilis (strain 168)), P80244. purified B. subtilis ClpP, FRET peptide cleavage, 20 min. Potency, µM (titrated, usually from 57.5 µM), for the others: at the highest dose activity change, negative = active. 340,000 compounds, 1.9% hits. AID 651965, 2013; active means well fitted falling curve with a large enough effect; inconclusive means small, poorly fitted or top-dose-only effect; inactive means no such curve, though single readings can be large or run the other way; further: the source files actives as falling curves though it sought activators and does not explain the sign; nearly all actives have a fitted effect of over 65% in size
Target sequence (P80244 whole entry, looked up): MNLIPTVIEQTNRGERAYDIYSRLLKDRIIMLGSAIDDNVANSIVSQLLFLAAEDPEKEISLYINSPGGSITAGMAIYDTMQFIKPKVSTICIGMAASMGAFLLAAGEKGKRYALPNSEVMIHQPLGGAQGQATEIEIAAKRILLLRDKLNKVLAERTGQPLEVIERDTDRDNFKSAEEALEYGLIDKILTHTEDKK
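Buffer: 100 mM Tris/HCl pH8, 100 mM KCl, 0.05% low protease BSA, 2.5% glycerol, 0.01% Tween-20. ClpP 10 microg/mL final; 20 min RT; delta FRET normalized to ADEP and DMSO controls.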
PINK1 modulator – PINK1 expression modulation. PINK1 immunofluorescence, high-content cytometry, 24 h. Potency, µM (top dose mostly 76.6 µM), for inactives: at the top dose activation (PINK1 increase), usual class: activators. 410,000 compounds, 0.2% hits; active means well fitted activation curve with a large enough effect; inconclusive means small, poorly fitted or top-dose-only effect; cell line not stated here; further: % of control where 0% means no effect; nearly all actives have a fitted effect of over 65% in size
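Readout is PINK1 immunofluorescence, quantified alongside mitochondrial, cell and nuclear markers by laser-scanning microplate cytometry. Cells from a stable line were exposed to compound titrations (5 concentrations) for 24 hours, with CCCP controls.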
VP16 counter – inhibits Gal4-VP16 luciferase reporter, ROR gamma counter-screen; 310,000 compounds, 3.5% hits; AID 2546; Potency, µM (highest dose often 53.6 µM), for inactives: at the highest dose activity, negative = inhibition, most hits filed as inhibitors; Drosophila S2 Gal4-VP16 UAS-luciferase, luminescence, 20 h;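 further: Gal4-VP16 expression switched on by copper sulfate through the metallothionein promoter; on the % scale 0 is the no-effect control and ±100 the full control effect; nearly all actives have a fitted effect of over 50% in size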
Sfp PPTase inh – blocks B. subtilis Sfp PPTase activity | 310,000 compounds, 3.5% hits | Biochemical Sfp PPTase activity, qHTS | Q9F4F7 | Potency, µM, inactives show largest response in the series, negative = inhibition, most hits filed as inhibitors | AID 1490;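 further: the enzyme is Sfp with the accession as filed and its product quenches rhodamine fluorescence; 0% = enzyme reaction without inhibitor and -100% = no enzyme wells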
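Sfp 15 nM + cpd, 15 min RT; start w/ rhodamine-CoA 5 uM, BHQ-2-YbbR 12.5 uM (final); 50 mM Hepes pH 7.6, 10 mM MgCl2, 0.01% NP-40, 0.01% BSA; read 525/598 nm at 0 and 30 min.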
Numbers without * were called inactive; ? = inconclusive; / = not tested or not shown; [ ] = another dose, or the depositor's remark. Unless noted, the call rests on the fitted dose curve; in most records, active means well fitted curve in the direction sought with a large enough effect; inconclusive means small, poorly fitted or top-dose-only effect, or another doubt; inactive means no such curve, though single readings can be large; an effect the other way counts as inactive or inconclusive. Potency means the concentration at half of the fitted maximal effect.

SMILES	RORg inh	Epigenetic derep	ClpP mod	PINK1 modulator	VP16 counter	Sfp PPTase inh
O=C(Cc1cccs1)Nc1nnc(SCc2ccc(C(F)(F)F)cc2)s1	10µM*	0%	-3%	10%	-13%	8%
CC(Nn1cnnc1)c1cc(Cl)ccc1O (stereo unspecified)	-1%	1%	/	-1%	2%	21%
CS(=O)(=O)N1CCc2cc(C(=O)NCc3ccccc3)ccc21	/	-1%	-2%	0%	/	/
O=C(Nc1ccc(O)c(-c2nc3ccccc3s2)c1)c1cc(=O)c2ccccc2o1	0%	1%	-2%	-2%	1%	0%
O=C(Nc1ccccc1C(=O)Nc1nnc(C(F)(F)F)s1)c1ccccc1	4.5µM*	-2%	/	?	5µM*	2%
NC(=O)C1(Nc2ccc(C(=O)O)cc2)CCCC1	/	/	11µM*	4%	/	/
CCCCNC(=S)NNC(=O)CCn1cc(C)cn1	1.6µM*	1%	1%	-2%	6.3µM*	35%
COc1ccc(S(=O)(=O)n2ccnc2)c2cccnc12	-35%	-1%	13µM*	5%	4%	13%
COc1ccc(/C=C/C2=CC(C)(C)NC(=S)N2)cc1	1.3µM*	1%	0%	11%	2.5µM*	6%
Cc1cc(C)c(C(=O)/C=C/c2cccs2)c(=O)[nH]1	-17%	4%	0%	1%	6%	21%
S=C(NC1CCCCC1)N1CCN(c2ccccn2)CC1	-17%	2%	/	1%	0%	28%
CC1CC(C)CN(c2oc(-c3ccccc3Cl)nc2C#N)C1 (stereo unspecified)	-4%	-1%	11µM*	12%[38.3 µM]	5%	-1%
CCN(CC)C(=O)Nc1ccc(OC[C@H](O)CNC(C)(C)C)c(C(C)=O)c1	9%	/	/	/	5%	27%
COc1ccc(NS(=O)(=O)c2ccc3oc(SC(C)C(N)=O)nc3c2)cc1 (stereo unspecified)	?	/	32µM*	-3%	?	12%
COc1ccc(/C=N\NC(=O)c2ccccc2F)cc1COc1ccc(F)cc1F	16µM*	/	-13%	1%	20µM*	9%
O=C(O)c1ccc(/C=N/NC(=S)NCCN2CCOCC2)cc1	-45%	1%	/	1%	4%	50µM*
COC(=O)N/N=C\c1ccc(OC/C=C/c2ccccc2)c(OC)c1	17%	/	-12%	0%	-10%	19%
CCCCN(C)CC(O)Cn1cc(/C=C/C(=O)c2cccs2)c2ccccc21 (stereo unspecified)	?	1%	-1%	-5%	?	20µM*
Cc1ccc(C(=O)Nc2ccc(N3CCCCC3)cc2)cc1	/	/	/	2%	/	/
COc1ccc(C(=O)c2oc3ccccc3c2NC(=O)c2cc(=O)c3ccc(C)cc3o2)cc1Cl	/	-1%	2%	12%	/	/
Cc1occc1C(=O)N1N=C(C2CC2)CC1(O)C(F)(F)F (stereo unspecified)	7.9µM*	-2%	-2%	-1%	?	11%
COc1ccc2c(c1)c1c(c(=O)n(-c3ccc(F)c(Cl)c3)c(=O)n1CC(=O)N1CCCC1)n2C	/	-1%	?	0%	/	/
CC(C)NC(=S)N/N=C1\CCCCC1C1CCCCC1 (stereo unspecified)	1µM*	0%	-2%	6%[38.3 µM]	3.5µM*	-22%
CCCCCCC(O)C/C=C/CCCCCCCC(=O)O (stereo unspecified)	5%	/	/	/	-2%	20%
N#CC1=C2SCN(Cc3ccccc3)CN2C(=O)CC1c1ccccc1F (stereo unspecified)	?	1%	-14%	4%	6%	2µM*
SMILES	RORg inh	Epigenetic derep	ClpP mod	PINK1 modulator	VP16 counter	Sfp PPTase inh
COc1ccc(N(C)C(=O)c2ccc3nc(-c4ccccc4)c(-c4ccccc4)nc3c2)cc1	11%	1%	0%	1%	3%	-12%
COc1cc(OC)c(NC(=O)C(C)n2c(=O)cc(-c3ccccc3)c3c(C)nn(C)c32)cc1Cl (stereo unspecified)	/	1%	32µM*	4%	/	/
CCN1C(=O)N/C(=C/c2ccc(Sc3ccc(C)cc3)o2)C1=O	?	-1%	-5%	11%	?	?
Cc1ccc(NC(=O)CSc2nc(=O)n(CCCN3CCOCC3)c3c2CCCC3)cc1F	/	/	32µM*	0%	/	/
O=C(NC(=S)Nc1ccccc1O)c1ccccc1Cl	7.1µM*	-1%	/	2%	?	-1%
COc1cc2c(cc1OC)C(c1ccc(F)cc1)N(c1ccc(F)cc1)C(=O)C2 (stereo unspecified)	/	-2%	1%	1%	/	/
COC(=O)C1CCN(Cc2ccc3c(c2)CN(C(=O)c2ccc(-n4cnnn4)cc2)CCO3)CC1	/	/	/	0%	/	/
CN1CCN(CC(=O)N/N=C\c2c[nH]c3ccccc23)CC1	?	-2%	/	/	22µM*	?
Cc1ccc(NC(=O)c2cccnc2C(=O)O)nc1	-11%	/	/	1%	-4%	56µM*
COc1ccc(-c2ccc(-c3nnn(CC(=O)N4CCOCC4)n3)cc2)cc1	?	6%	16µM*	-1%	-21%	17%
CC(C)[C@@H](N)C(=O)O	-8%	-2%	/	/	-1%	-20%
CN(C)CCCNC(=S)NCCNc1nc2cc3c(cc2cc1C#N)OCO3	0%	3%	4%	-1%	-2%	14%
CCCOc1ccc(C(=O)Nc2ccc3oc(-c4ccncc4)nc3c2)cc1	/	-1%	-20%	0%	/	/
S=c1nc2ccccc2c2nc(-c3ccccc3)[nH]n12	0.089µM*	-1%	-2%	3%	0.35µM*	-11%
C/C(=N/NC(=O)c1cc2ccccc2cc1O)c1ccco1	?	/	2%	1%	?	-10%
COc1ccc(NC(=O)CC2C(=O)N(c3ccc(F)cc3)C(=S)N2NC(=O)c2ccc(Cl)cc2)cc1 (stereo unspecified)	11µM*	1%	-2%	1%	20µM*	-3%
Cc1cc(C2=NNC(=Nc3ccc(S(=O)(=O)N4CCOCC4)cc3)SC2)c(C)n1C	-2%	-1%	/	18%	1%	13µM*
CC(=O)O[C@@H]1CC[C@@]2(C)[C@H](C1)[C@H](OC(C)=O)C[C@@H]1[C@@H]2C[C@H]2[C@@H]3CN4C[C@H](C)CC[C@H]4[C@H](C)[C@H]3CC[C@@]12O	-3%	/	/	/	-1%	0%
Cc1ccc2cccc(NC(=O)COc3ccccc3[N+](=O)[O-])c2n1	/	12%	2%	1%	/	/
C=C1C(=O)O[C@@H]2[C@H]3O[C@]3(C)CCC=C(C)CC[C@@H]12	7.1µM*	?	/	/	?	-11%
Cc1ccccc1NS(=O)(=O)c1ccc(OCC(=O)NCc2ccco2)cc1	-8%	3%	-2%	-3%	-13%	2%
Cc1ccc2[nH]c(-c3cccc(N)c3)cc2c1	?	0%	16µM*	5%	4%	18%
